aSyn 5UTR act: Activators via SNCA 5'UTR binding, MLPCN | alpha-synuclein 5'UTR reporter, activators screen | activity score, % (tested at 7.5 µM), hits read low | 300,000 tested, 7.1% active | AID 1814, 2009; in the data active means activity score below about -60%
A number is an active result; – = inactive. Only a sample is shown.

SMILES	aSyn 5UTR act
O=C(Nc1ccccc1N1CCCC1)c1ccc([N+](=O)[O-])o1	-112
Cc1nc2c(-c3ccc(Cl)cc3)cnn2c2c1CCC2	-122.5
COc1ccc(-c2coc3cc(O)ccc3c2=O)cc1OC	-65.6
O=C(Nc1nc2c(F)cc(F)cc2s1)c1ccc([N+](=O)[O-])o1	-69
O=C(Nc1ccc2ccccc2c1)c1onc2c1CCCC2	-71
CCOc1ccc2nc(NC(=O)Cn3[nH]c(=O)c4ccccc4c3=O)sc2c1	-105
O=C(Nc1nc2c(s1)CCCC2)c1cccnc1	-164
O=C1C=C(NCCN2CCOCC2)C(=O)c2cnccc21	–
COc1ccc(-c2oc3ccccc3c2C(=O)OCc2ccccc2)cc1	-101.6
COc1ccc(C2/C=C\CN(C(=O)Nc3ccc(C(F)(F)F)cc3)CC(=O)N2Cc2ccc(F)cc2)cc1 (centres undefined)	–
CCOc1ccc(C(=O)Oc2ccc(NC(C)=O)cc2)cc1	–
FC(F)(F)c1ccc(C2NCCc3sccc32)cc1 (centres undefined)	-62.9
C=CCc1cccc(C=Nc2cc(Br)ccc2O)c1O	-110.1
CCOC(=O)CSC1=C(C#N)C(c2ccc(C)o2)CC(=O)N1 (centres undefined)	–
CCOc1ccc(C(=O)Nc2ccc3nc(N4CCN(CC)CC4)cc(C)c3c2)cc1	–
COc1ccc(/C=N/Nc2nc3ccccc3s2)cc1O	–
c1ccc(CSc2nnc(SCc3ccccn3)s2)nc1	-118
O=C1CCC/C(=N\NC(=O)c2ccc(COc3ccccc3-c3ccccc3)cc2)C1	-71
CCC1(C)Cc2c(sc(NC(=S)NC(=O)c3ccccc3)c2C#N)CO1 (centres undefined)	-146
CCOC(=O)c1sc(NC(=O)CSc2nc3c(cc2C#N)CCCCCC3)c(C#N)c1C	-74
COc1ccc2c(c1)CCc1sc(NC(=O)c3ccco3)nc1-2	-114
N#Cc1ccccc1NC(=O)CSc1nccn1CCc1ccccc1	-149.4
CC(=O)c1ccc(NC(=O)c2cc(C)nc3ccccc23)cc1	-101.0
C/C(=C\C(=O)c1ccc(C)o1)Nc1ccc2c(c1)OCO2	-170.3
COCCNC(=O)CSc1nc(-c2ccccc2)cs1	-73
SMILES	aSyn 5UTR act
CCC(=O)c1ccc(-c2ccccc2)cc1	-89
O=C(COc1ccccc1)Nc1nc2ccccc2[nH]1	-150
C/C(=N\Nc1ccccc1)c1cccc(N)c1	-91.7
Cc1ccc(-c2noc(C3CCN(S(C)(=O)=O)CC3)n2)o1	-67
COc1ccc(-n2cnc3sc(-c4ccccc4)cc3c2=O)cc1	-118.5
CCOc1ccccc1NC(=O)C(OC(=O)c1ccc(O)cc1)c1ccccc1 (centres undefined)	-62
CCCN1C(=O)c2cc(C(=O)NC3CCCCCC3)ccc2C1O (centres undefined)	-81.0
CC(C)(C)C1C/C(=C/c2ccccn2)C(=O)/C(=C/c2ccccn2)C1 (centres undefined)	–
O=C(NC(=S)Nc1ccc2nc[nH]c2c1)c1ccccc1	-116
COCC(=O)n1nc(-c2ccccc2)nc1NCc1ccc(N(C)C)cc1	-83
CCOc1ccc(N/C(C)=C/C(=O)c2ccc3c(c2)OCCO3)cc1	-203.9
COc1ccc(NC(=O)c2cc(-c3cc(C)ccc3O)n[nH]2)cc1Cl	-72
O=C(N/N=C/c1ccccc1O)NC12CC3CC(CC(C3)C1)C2	-167.5
C/C(CC(C)C)=N\NS(=O)(=O)c1ccc(C)c([N+](=O)[O-])c1	–
O=C(Nc1ccc(Br)cc1)c1ccc(CSC2=NCCS2)cc1	-132.1
COc1ccc(/C=C2\CN(Cc3ccccc3)C/C(=C\c3ccc(OC)c(O)c3)C2=O)cc1O	–
Cc1ccc2sc(-c3ccc(NC(=O)/C=C\C(=O)O)cc3)nc2c1	-95.9
Cc1ccccc1CS(=O)(=O)c1ncc(Cl)c(C(=O)Nc2ccc(F)cc2)n1	–
N#Cc1c(N)nc2c(c1N)CC(=O)N2c1ccc(Cl)cc1	-132.2
CCN(CC(=O)Nc1ccccc1C(F)(F)F)C(=O)c1oc2ccc(OC)cc2c1C	-65
Fc1ccc(-c2cnn3c(-c4ccncc4)ccnc23)cc1	-69
Oc1[nH]c2ccccc2c1N=Nc1ccc(F)cc1	-171
Nc1ccc2oc(-c3cccs3)nc2c1	-89
Cc1[nH]n(-c2ccccc2)c(=O)c1N=Nc1ccc2c(c1)OCCO2	-220.3
O=C(CSc1nnc2ccccn12)Nc1ccc2c(c1)OCCO2	-122
SMILES	aSyn 5UTR act
Cc1ccc(-n2c(C)cc(/C=C3\SC(=O)NC3=O)c2C)cc1	-174
CC(=O)Nc1nc2ccc(-c3nc4ccccc4o3)cc2s1	-108
Oc1c(C=Nc2ccccc2Cl)[nH]c2ccccc12	-101
N#Cc1cccc(NCC(=O)Nc2ccc3c(c2)OCCO3)c1	-69
CC(=O)Nc1cccc(NC(=O)c2ccc3[nH]c(C)c(C)c3c2)c1	-107.2
O=C(CCl)Nc1c(C(=O)Nc2ccc3c(c2)OCCO3)oc2ccccc12	-139.0
CC(C)(C)c1ccc(C(=O)Nc2ccc(CN3CCS(=O)(=O)CC3)cc2)cc1	-68.2
Cc1cc(N2CCN(C)CC2)nc2ccc(NC(=S)NCc3cccs3)cc12	-78
O=C(CSc1ccccc1)Nc1ccc(N2CCOCC2)cc1	-116
COc1cccc(/C=N/NC(=O)c2cc3cc([N+](=O)[O-])ccc3s2)c1O	–
Cc1ccc(NC(=S)N2CCCC(O)C2)cc1 (centres undefined)	-63
COc1ccc(NC(=O)c2cccs2)cc1	-148.7
NC(=O)c1cnn(-c2ccc3ccccc3c2)c1N	-125
Fc1ccc(N/N=C/c2ccncc2)c(F)c1	-177
C[C@@H]1OC(Nc2ccc(N=Nc3ccccc3)cc2)[C@H](O)[C@H](O)[C@H]1O (some centres undefined)	-88
CC(C)=CC(=O)Nc1nnc(-c2cccnc2)s1	-67
CCN(CC)c1ccc(/C=N/NC(=O)c2ccccn2)cc1	-125
COc1ccccc1-n1cc([C@@H]2C[C@H]3CN(c4ccccc4)C(=O)[C@]34CCCN24)cn1	-362
COc1ccc(C(=O)/C=C/C(=O)N(CC(=O)NC2CCCCC2)CC2CCCO2)c(O)c1 (centres undefined)	–
COc1cc(/C=C/c2nc3ccccc3s2)cc(OC)c1O	-69
c1ccc2oc(NC3=NCN(CC4CCCO4)CN3)nc2c1 (centres undefined)	-93.7
O=C(CNC(=O)c1ccccc1F)c1ccccc1	-93
CC(=O)N1CCN(c2nc3ccc(Br)cc3s2)CC1	-157.6
CCN1CCN(C(=S)c2ccc(-c3ccccc3)cc2)CC1	–
CC1CN(S(=O)(=O)c2ccc(C(=O)NCCCn3ccnc3)cc2)CC(C)O1 (centres undefined)	–
SMILES	aSyn 5UTR act
Cc1nnnn1/C(=C\c1ccccc1)C(=O)OCC(=O)Nc1ccc(Cl)cc1F	-70.5
CC(C)(C)c1ccc(SCCc2ccccn2)cc1	-127.4
COc1cc2cc(-c3ccc(O)cc3O)nc(C)c2cc1OC	-115.9
CN(C(=O)OC(C)(C)C)c1ccc(-c2nc3ccccc3s2)cc1	–
COC(=O)C1C(=O)c2c([nH]c(C(=O)OC3CCCC3)c2C)CC1C (centres undefined)	-131
CCCn1c(CN2CCN(C(=O)OCC)CC2)nc2cc(NC(=O)C(C)C)ccc21	-70.2
CCn1ncc(Br)c1C(=O)Nc1cc(C)cc(C)c1	-71
c1ccc(CSc2ncn(-c3ccccc3)n2)cc1	-138
COc1ccc(C2Nc3ccccc3C(=O)N2c2ccc(C)cc2)cc1Cn1nc(C)c([N+](=O)[O-])c1C (centres undefined)	-104.5
O=C(Nc1ccccc1)Nc1ccc(F)cc1F	-114.6
Clc1cccc(N/N=C/c2ccncc2)c1	-117.4

Source: PubChem (Broad Institute)
